Data on 14 compounds can be found in publication PMC5540273 (PLoS ONE, 2017).

One experiment concerns T1, JNK1.
T1 construct: gene MAPK8

In a further experiment the test system is T2, JNK2.
T2 construct: gene MAPK9

The next experiment concerns T3, JNK3.
T3 construct: gene MAPK10

Experiment [1] deals with JAK2(JH1domain-catalytic).
Experiment [2] deals with JAK3(JH1domain-catalytic).
Experiment [3] relates to JAK1(JH2domain-pseudokinase).

Where only a bound is given, the exact number is not on record here.
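Note: kd values determined as follow-up on hits from a single-replicate KINOMEscan panel screen.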

`COC(=O)c1c(-c2ccccc2)c2cc(Br)ccc2c(=O)n1Cc1ccc(NC(=O)CCC(=O)O)cc1`: the Kd – broadly, a measure of binding affinity in units of concentration – in the experiment with JNK1 came out at 58 nM; with JNK2, 66 nM; in the experiment with JNK3, 13 nM.

Regarding `CCn1c(-c2ccoc2)nc2cnccc21` [SB-733887], the Kd in the experiment on INSR was over 10000 nM.

Turning to `CC(C)(C)c1ccc(C(=O)Nc2cn3cc(-c4ccccc4)ccc3n2)cc1`, the Kd in the experiment on KIT was over 10000 nM.

Compound `O=C(NCCNc1ccnc(Nc2ccc(F)cc2)n1)Nc1ccc2c(c1)OCO2` [GSK1379882] had a Kd in experiment [1] of 2000 nM. That is a single-digit micromolar value.

In the case of `COc1cc(Nc2ccnc3ccc(C(F)(F)F)cc23)cc(OC)c1OC` [GW577382], in experiment [2], the Kd is over 10000 nM.

Compound `Cc1nc(N(C)[C@H]2CN(C(=O)CC#N)CC[C@H]2C)c2cc[nH]c2n1` showed a Kd in experiment [2] of 140 nM.

Turning to `Cc1cc(Nc2nc(-c3cccc(C)n3)nc3ccccc23)ccn1` [GW872411], the Kd in experiment [3] came to 410 nM.

Take `COc1ccc(-n2cnc3c(N)ncnc32)cc1` [SKF-97236]: the Kd in the experiment with KIT turned out to be 200 nM.

On to `Nc1nc(-c2ccccc2F)c(-c2ccnc3ccccc23)s1` [GW560459], for which the Kd with INSR was over 10000 nM; in the experiment on JNK2, 1200 nM; in the experiment on JNK3, 610 nM.

As to `CCC(=O)c1c(-c2ccccc2)c2cc(Cl)ccc2c(=O)n1Cc1cc(S(C)(=O)=O)n(CC(N)=O)n1`, the Kd with JNK1 turned out to be 160 nM; with JNK2 it was 120 nM; in the experiment with JNK3, 60 nM.

In experiment [2], `COc1cccc(C2=C(Nc3cccc(C(=O)O)c3)C(=O)NC2=O)c1` [SB-390770] yielded a Kd of 480 nM.

Compound `Nc1nc(N)c2nc(-c3ccccc3)[nH]c2n1` [SKF-12778] came in with a Kd in experiment [3] of 150 nM.

In the case of `Cl.NS(=O)(=O)c1cccc(Nc2cc(-c3ccc(F)cc3)n[nH]2)c1` [GW824645], the Kd in the experiment on KIT came to 16 nM.

In turn, `COc1cc2nccc(Nc3ccc(OCc4ccc(NC(C)=O)cc4)cc3)c2cc1OC.Cl` [GW440135] came in with a Kd with KIT of 7.4 nM.
